In PubChem BioAssay (Tox21):
A number with no mark means an inactive call. Records with an inconclusive call do not appear. Where a call stands in place of a potency, no number is given. Active and inactive are the calls of the source. Unless noted, the call rests on the fitted dose curve; in most records, active means well fitted curve in the direction sought with a large enough effect in the repeat runs; inconclusive means weak or mixed curves; inactive means no such curve, though single readings can be large; an effect the other way counts as inactive or inconclusive.

How the values were obtained:
[1] = A CellTox Green Cytotoxicity Assay to monitor cytotoxicity in HEK293 cells - 32 hour (AID 1224881); further: nearly all actives have a fitted effect of over 40% in size; further: potency means the concentration at half of the fitted maximal effect
In short: (§1)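 HEK293 cells premixed with CellTox Green dye were seeded at 600 cells/well and left 5 h at 37 C/5% CO2 before pin transfer of 23 nL compound in DMSO. Fluorescence from dye bound to dead-cell DNA was read during 40 h treatment.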

[2] = A CellTox Green Cytotoxicity Assay to monitor cytotoxicity in HepG2 cells - 0 hour (AID 1224882); further: nearly all actives have a fitted effect of over 35% in size
In short: (§2)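 HepG2 cells were seeded together with the CellTox Green dye at 600 cells/well, left 5 h at 37 C/5% CO2, then given compounds in DMSO. Fluorescence from dye bound to dead-cell DNA was read repeatedly over 40 h of treatment at 37 C.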

[3] = A CellTox Green Cytotoxicity Assay to monitor cytotoxicity in HepG2 cells - 32 hour (AID 1224883); further: nearly all actives have a fitted effect of over 50% in size
In short: as §2

[4] = A CellTox Green Cytotoxicity Assay to monitor cytotoxicity in HEK293 cells - 8 hour (AID 1224884); further: nearly all actives have a fitted effect of over 35% in size
In short: as §1

[5] = qHTS RealTime-Glo MT Cell Viability Assay in HepG2 cells - 16 hour (AID 1224885); further: nearly all actives have a fitted effect of over 50% in size
In short: (§3)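 Viability was tracked continuously by NanoLuc luminescence from prosubstrate reduced by living HepG2 cells, at successive time points over 40 h of compound exposure. Cells with reagent were preincubated 5 h at 37 °C before compound addition.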

[6] = qHTS RealTime-Glo MT Cell Viability Assay in HEK293 cells - 24 hour (AID 1224886); further: top concentration of the series differs between compounds; nearly all actives have a fitted effect of over 50% in size
In short: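 Viability tracked continuously by luminescence as live cells reduce a prosubstrate for NanoLuc; HEK293 cells preincubated 5 h, compound-treated at 37 C, and read at 0, 8, 16, 24, 32 and 40 h.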

[7] = qHTS RealTime-Glo MT Cell Viability Assay in HEK293 cells - 8 hour (AID 1224887); further: top concentration of the series differs between compounds; nearly all actives have a fitted effect of over 50% in size
In short: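 HEK293 cells mixed with RealTime-Glo reagents (NanoLuc plus cell-permeant prosubstrate) at 600 cells/well, preincubated 5 h at 37 C/5% CO2, then given 23 nL compound in DMSO. Nonlytic luminescence from viable cells was read at 0, 8, 16, 24, 32 and 40 h.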

[8] = A CellTox Green Cytotoxicity Assay to monitor cytotoxicity in HEK293 cells - 16 hour (AID 1224888); further: nearly all actives have a fitted effect of over 35% in size
In short: as §1

[9] = qHTS RealTime-Glo MT Cell Viability Assay in HepG2 cells - 0 hour (AID 1224889); further: nearly all actives have a fitted effect of over 50% in size; further: potency means the concentration at half of the fitted maximal effect
In short: as §3

[10] = A CellTox Green Cytotoxicity Assay to monitor cytotoxicity in HepG2 cells - 8 hour (AID 1224890); further: nearly all actives have a fitted effect of over 45% in size
In short: as §2

[11] = qHTS assay to identify small molecule antagonists of the estrogen receptor alpha (ER-alpha) signaling pathway using the BG1 cell line in the presence of 0.1 nM 17-beta-estradiol - cell viability counter screen (AID 1259241); further: nearly all actives have a fitted effect of over 40% in size
In short: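 Measures cytotoxicity alongside the ER-alpha antagonist readout: VM7Luc4E2 cells, charcoal-stripped serum, 0.1 nM 17beta-estradiol final, 22 hr compound incubation at 37C, CellTiter-Fluor fluorescence.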

[12] = qHTS assay to identify small molecule antagonists of the androgen receptor (AR) signaling pathway using the MDA cell line in the presence of 0.5 nM R1881 - cell viability counter screen (AID 1259242); further: nearly all actives have a fitted effect of over 45% in size
In short: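 MDA-kb2 cells (human breast carcinoma, stably carrying MMTV-luciferase reporter) were exposed to compounds with 0.5 nM R1881 (final) for 16 hr at 37C, 0% CO2; viability then read as live-cell protease fluorescence (CellTiter-Fluor, 30 min) in the same wells.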

[13] = target: Estrogen receptor (Homo sapiens) (UniProt P03372); assay: qHTS assay to identify small molecule antagonists of the estrogen receptor alpha (ER-alpha) signaling pathway using the BG1 cell line in the presence of 0.1 nM 17-beta-estradiol (AID 1259244); further: nearly all actives have a fitted effect of over 50% in size
In short: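 VM7Luc4E2 cells (endogenous full-length ER-alpha, stable 4xERE-luciferase) were grown 5 days in phenol red-free medium with charcoal-stripped FBS, then exposed 22 h at 37C to compounds plus 0.1 nM (final) 17beta-estradiol; ONE-Glo luminescence read-out.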

[14] = qHTS assay to identify small molecule phospholipidosis (PLD) inducers (AID 1259344; active means well fitted curve in the direction sought with a large enough effect; an effect the other way counts as inactive or inconclusive)
In short: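 HepG2 cells grown on collagen I take up LipidTOX Red while exposed to compound for 24 h; after fixation they are imaged at 20x and pit metrics are extracted.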

[15] = qHTS assay to identify small molecule HDAC inhibitors (AID 1259364); further: top concentration of the series differs between compounds; nearly all actives have a fitted effect of over 45% in size
In short: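 Wild-type HCT-116 cells were plated overnight, exposed to compounds for 2 h at 37 °C, then given HDAC-Glo class I/II luminogenic reagent for 30 min at room temperature before luminescence was read.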

[16] = qHTS assay to identify small molecule HDAC inhibitors - cell viability counter screen (AID 1259365)
In short: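 Following a 2hr exposure of overnight-plated wild-type HCT-116 cells to DMSO-delivered compounds, CellTiter-Glo was added and luminescence recorded after 30min at room temperature.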

[17] = qHTS assay to identify small molecule agonists of the sonic hedgehog signaling (Shh) pathway - cell viability counter screen (AID 1259366); further: nearly all actives have a fitted effect of over 50% in size
In short: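 After a 4hr attachment at 37C, NIH/3T3 cells bearing an integrated Gli1-driven luciferase reporter were dosed with compounds. Treatment lasted 24hr, with the final hour including CellTiter-Fluor for a fluorescence viability measurement.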

[18] = qHTS assay to identify small molecule antagonists of the sonic hedgehog signaling (Shh) pathway - cell viability counter screen (AID 1259367); further: nearly all actives have a fitted effect of over 55% in size
In short: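 After a 4 hr settling period, 3T3 Gli1-Luc cells were treated with DMSO-dissolved chemicals and conditioned medium, kept 24 hr at 37C in 5% CO2, and assayed for viability by CellTiter-Fluor fluorescence following 1 hr reagent incubation.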

[19] = qHTS assay to identify small molecule agonists of the sonic hedgehog signaling (Shh) pathway (AID 1259368; calls by dose curve; further: series mostly up to about 92 µM; nearly all actives have a fitted effect of over 15% in size)
In short: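 NIH/3T3-derived 3T3Gli1-Luc cells carrying a stably integrated Gli1 response element–firefly luciferase reporter were plated, left 4 hr at 37 C, then given compounds in DMSO for 24 hr. Luminescence was read 30 min after adding luciferase reagent.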

[20] = target: Androgen receptor (Homo sapiens) (UniProt P10275); assay: qHTS assay to identify small molecule antagonists of the androgen receptor (AR) signaling pathway using the MDA cell line in the presence of 0.5 nM R1881 (AID 1259243); further: nearly all actives have a fitted effect of over 50% in size
In short: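 MDA-kb2 human breast carcinoma cells carrying an MMTV-luciferase reporter (AR- and GR-responsive) were plated, rested 5 hr at 37C, dosed with compounds, then stimulated with 0.5 nM R1881 (final) for 16 hr; luminescence was read after ONE-Glo.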

Sequence of Estrogen receptor (Homo sapiens) (P03372 whole entry, looked up): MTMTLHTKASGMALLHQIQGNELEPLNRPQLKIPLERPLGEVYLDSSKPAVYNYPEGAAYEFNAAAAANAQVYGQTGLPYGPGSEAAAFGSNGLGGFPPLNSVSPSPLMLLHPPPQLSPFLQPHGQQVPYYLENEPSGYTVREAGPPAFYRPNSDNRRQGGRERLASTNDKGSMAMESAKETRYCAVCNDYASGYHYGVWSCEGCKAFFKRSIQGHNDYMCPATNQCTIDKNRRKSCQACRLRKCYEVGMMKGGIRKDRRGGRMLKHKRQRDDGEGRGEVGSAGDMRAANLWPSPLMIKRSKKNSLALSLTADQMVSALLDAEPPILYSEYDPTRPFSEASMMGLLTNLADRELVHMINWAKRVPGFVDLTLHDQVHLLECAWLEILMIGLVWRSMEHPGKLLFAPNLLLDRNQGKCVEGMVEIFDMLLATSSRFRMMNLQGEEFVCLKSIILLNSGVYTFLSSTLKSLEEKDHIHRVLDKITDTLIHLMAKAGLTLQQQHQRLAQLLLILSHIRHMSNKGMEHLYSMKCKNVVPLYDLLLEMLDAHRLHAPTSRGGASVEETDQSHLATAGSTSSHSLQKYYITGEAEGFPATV
Sequence of Androgen receptor (Homo sapiens) (P10275 whole entry, looked up): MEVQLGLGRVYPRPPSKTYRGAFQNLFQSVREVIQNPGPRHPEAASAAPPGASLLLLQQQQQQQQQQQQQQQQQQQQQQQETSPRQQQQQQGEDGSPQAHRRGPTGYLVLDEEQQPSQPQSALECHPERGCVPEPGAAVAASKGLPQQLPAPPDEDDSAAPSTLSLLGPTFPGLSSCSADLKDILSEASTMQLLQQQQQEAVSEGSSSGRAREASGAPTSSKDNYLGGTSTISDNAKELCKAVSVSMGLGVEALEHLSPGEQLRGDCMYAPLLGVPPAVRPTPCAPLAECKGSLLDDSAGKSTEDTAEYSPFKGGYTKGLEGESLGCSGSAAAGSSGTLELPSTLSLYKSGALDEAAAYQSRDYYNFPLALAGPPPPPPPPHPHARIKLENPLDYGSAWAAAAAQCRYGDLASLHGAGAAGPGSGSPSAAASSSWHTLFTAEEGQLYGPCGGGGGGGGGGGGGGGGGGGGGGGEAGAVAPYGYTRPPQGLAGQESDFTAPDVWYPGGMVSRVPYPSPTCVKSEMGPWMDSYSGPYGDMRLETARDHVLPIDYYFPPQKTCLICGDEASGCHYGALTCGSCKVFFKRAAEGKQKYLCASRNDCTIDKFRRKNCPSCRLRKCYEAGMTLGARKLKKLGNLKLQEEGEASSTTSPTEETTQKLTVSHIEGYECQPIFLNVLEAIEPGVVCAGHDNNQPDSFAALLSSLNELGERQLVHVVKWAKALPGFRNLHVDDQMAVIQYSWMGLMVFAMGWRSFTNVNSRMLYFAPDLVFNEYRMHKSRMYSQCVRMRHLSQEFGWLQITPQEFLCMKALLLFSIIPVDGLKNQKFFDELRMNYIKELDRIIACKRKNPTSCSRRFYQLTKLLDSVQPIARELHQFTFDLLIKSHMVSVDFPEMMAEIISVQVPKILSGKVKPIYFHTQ

With `O=C1OCCN1/N=C/c1ccc([N+](=O)[O-])o1` the Potency [1] was “inactive”, the Potency [2] was “inactive” and the Potency [3] was “inactive”. The Potency [4] was “inactive”, the Potency [5] was “inactive” and the Potency [6] was “inactive”. The Potency [7] was “inactive”, the Potency [8] was “inactive” and the Potency [9] was “inactive”. For the same compound, the Potency [10] was “inactive”, the Potency [11] was “inactive” and the Potency [12] was “inactive”. The Potency [13] was “inactive”, the outcome [14] was “inactive” and the Potency [15] was “inactive”. The Potency [16] was “inactive”, the Potency [17] was “inactive” and the Potency [18] was “inactive”. For the same compound, the Potency [19] was “inactive”.
For `OCCSc1ccccc1`, the Potency [1] was “inactive”, the Potency [2] was “inactive” and the Potency [3] was “inactive”. For the same compound, the Potency [4] was “inactive”, the Potency [5] was “inactive” and the Potency [6] was “inactive”. The Potency [7] was “inactive”, the Potency [8] was “inactive” and the Potency [9] was “inactive”. For the same compound, the Potency [10] was “inactive”, the Potency [11] was “inactive” and the Potency [12] was “inactive”. The Potency [13] was “inactive”, the Potency [15] was “inactive” and the Potency [16] was “inactive”. For the same compound, the Potency [17] was “inactive”, the Potency [18] was “inactive” and the Potency [19] was “inactive”.
With `CCCCCCOC(=O)C(C)C` the Potency [1] was “inactive”, the Potency [2] was “inactive” and the Potency [3] was “inactive”. The Potency [4] was “inactive”, the Potency [5] was “inactive” and the Potency [6] was “inactive”. For the same compound, the Potency [7] was “inactive”, the Potency [8] was “inactive” and the Potency [9] was “inactive”. The Potency [10] was “inactive”, the Potency [11] was “inactive” and the Potency [12] was “inactive”. For the same compound, the Potency [15] was “inactive”, the Potency [16] was “inactive” and the Potency [17] was “inactive”. The Potency [18] was “inactive”.
For `C[N+]1(C)CCC(=C(c2ccccc2)c2ccccc2)CC1`, the Potency [1] was “inactive”, the Potency [2] was “inactive” and the Potency [3] was “inactive”. For the same compound, the Potency [4] was “inactive”, the Potency [5] was “inactive” and the Potency [6] was “inactive”. The Potency [7] was “inactive”, the Potency [8] was “inactive” and the Potency [9] was “inactive”. For the same compound, the Potency [10] was “inactive”, the Potency [11] was “inactive” and the Potency [12] was “inactive”. The outcome [14] was “inactive”, the Potency [15] was “inactive” and the Potency [16] was “inactive”. For the same compound, the Potency [17] was “inactive”, the Potency [18] was “inactive” and the Potency [19] was “inactive”.
For `CCC(=O)OC/C=C/c1ccccc1`, the Potency [1] was “inactive”, the Potency [2] was “inactive” and the Potency [3] was “inactive”. The Potency [4] was “inactive”, the Potency [5] was “inactive” and the Potency [6] was “inactive”. The Potency [7] was “inactive”, the Potency [8] was “inactive” and the Potency [9] was “inactive”. For the same compound, the Potency [10] was “inactive”, the Potency [11] was “inactive” and the Potency [12] was “inactive”. For the same compound, the Potency [13] was “inactive”, the Potency [15] was “inactive” and the Potency [16] was “inactive”. For the same compound, the Potency [17] was “inactive”, the Potency [18] was “inactive” and the Potency [19] was “inactive”.
In the case of `CC(=O)OCC(=O)[C@@]12OC(C)(C)O[C@@H]1C[C@H]1[C@@H]3C[C@H](F)C4=CC(=O)C=C[C@]4(C)[C@@]3(F)[C@@H](O)C[C@@]12C`, the Potency [1] is reported as 26.8 µM (active), the Potency [2] is reported as “inactive” and the Potency [3] is reported as “inactive”. The Potency [4] was “inactive”, the Potency [5] was “inactive” and the Potency [6] was “inactive”. The Potency [7] was “inactive”, the Potency [8] was “inactive” and the Potency [9] was 2.68 µM (active). The Potency [10] was “inactive”, the Potency [11] was “inactive” and the Potency [12] was “inactive”. The Potency [13] was “inactive”, the outcome [14] was “inactive” and the Potency [16] was “inactive”. The Potency [17] was “inactive”, the Potency [18] was “inactive” and the Potency [19] was “inactive”.
In the case of `Cn1c(=O)c2c(ncn2CC(=O)O)n(C)c1=O`, the Potency [1] is reported as “inactive”, the Potency [2] is reported as “inactive” and the Potency [3] is reported as “inactive”. The Potency [4] was “inactive”, the Potency [5] was “inactive” and the Potency [6] was “inactive”. The Potency [7] was “inactive”, the Potency [8] was “inactive” and the Potency [9] was “inactive”. For the same compound, the Potency [10] was “inactive”, the Potency [11] was “inactive” and the Potency [12] was “inactive”. For the same compound, the Potency [20] was “inactive”, the Potency [13] was “inactive” and the Potency [15] was “inactive”. For the same compound, the Potency [16] was “inactive”, the Potency [17] was “inactive” and the Potency [18] was “inactive”. The Potency [19] was “inactive”.
